The campaign covered roughly 53,000 compounds. About 900 (1.7%) showed an effect of 50% or more. Shown is part of a subset that was picked to be rich in strong results.

In this assay the test system is Mycobacterium tuberculosis. The assay can be described thus: Cornell - Phenotypic assay to identify agents that inhibit growth of Mycobacterium tuberculosis. It is filed as functional. Set-up: scale not given: direction of the effect not stated beside the values. To be noted: 10 mM as filed; unlikely as a test dose.
Turning to `OC1(CNCCc2csc(-c3cccnc3)n2)CCNC1` (centres undefined), the “Percent Effect” value is on record as 6.154%.

On to `O=C(NCCc1ccccc1)NCCN1CCC(c2cccs2)CC1`, for which the “Percent Effect” value is reported as 45.08%.

For the compound `Cc1nn(C)cc1-c1cc(C(F)(F)F)nc(NC2CCN(C)CC2)n1`, the “Percent Effect” value is 11.83%.

Consider `O=C(NCCN1CCC(c2cccs2)CC1)Nc1cccs1`, for which the “Percent Effect” value worked out at 107.5%.

Regarding `CC1CCN(S(=O)(=O)NC(C)Cc2ccco2)CC1` (centres undefined), the “Percent Effect” value is 45%.

Turning to `Cn1ncc2c1NC(=O)CC2c1ccc(Cl)cc1Cl` (centres undefined), the “Percent Effect” value was 59.83%.

With `COc1ccc(C(=O)N2CCOc3ccncc32)cc1`, the “Percent Effect” value was 9.514%.

Regarding `CCc1ccc(NC(=O)C(C)N2CCN(Cc3ncc[nH]3)CC2)cc1` (centres undefined), the “Percent Effect” value is on record as -0.1574%.

Consider `CC(=O)N1CCc2c(nc(N(C)C)nc2N(C)CCC2CCCCO2)C1` (centres undefined), for which the “Percent Effect” value is -8.037%.

As to `Cc1nc(C)n(CC2CN(CC(=O)NC3CCCC3)CCO2)n1` (centres undefined), the “Percent Effect” value is listed as -1.047%.

As for `Cc1ncc2c(n1)CN(CC(=O)Nc1cccnc1)CC2`, the “Percent Effect” value was -17.74%.

In the case of `CCn1ncc(-c2cc(C(F)(F)F)nc(N3CCC(N)CC3)n2)c1C`, the “Percent Effect” value is on record as 50.19%.

`O=C1CC(N2CCN(c3ccc(O)cc3)CC2)C(=O)N1Cc1cccs1` (centres undefined): the “Percent Effect” value amounted to 104.3%.

In the case of `O=C(c1cnc(O)c(Cl)c1)N1CCCC(c2nccs2)C1` (centres undefined), the “Percent Effect” value is given as -10.54%.

`O=C(O)C(F)(F)F.O=C(O)C(F)(F)F.O=C(c1cccnc1)N1CCC[C@]2(C[C@H](Oc3ncccc3F)CO2)C1`: the “Percent Effect” value was determined as -30.18%.

Turning to `COCCCn1c(CN2CCSCC2)cnc1S(=O)(=O)C1CCCC1`, the “Percent Effect” value was 27.36%.

For `Cc1[nH]c2c(C)cccc2c1CC(=O)N(C)CCN(C)C.O=C(O)CC(O)(CC(=O)O)C(=O)O`, the “Percent Effect” value is reported as 27.37%.

On to `CCc1oc(C(=O)N(C)Cc2ccncc2)cc1CN(CC)CC`, for which the “Percent Effect” value was found to be 3.07%.

With `CC(C)c1cc(NC(=O)c2ccc(NC3CC3)nc2)[nH]n1`, the “Percent Effect” value came out at -6.556%.

In the case of `CCOc1cccc2c1OCC(C(=O)NC(C)Cn1cccn1)=C2` (centres undefined), the “Percent Effect” value amounted to 7.345%.

For `CO[C@@H]1CN(C)S(=O)(=O)[C@@]12CCN(Cc1ccccc1)C2`, the “Percent Effect” value was 9.469%.

With `Cn1ncc2c(NCCn3cccc3)nc(C3CCCC3)nc21`, the “Percent Effect” value is listed as 23.68%.

Consider `COc1cccc(NC(=O)NCC2CCCN(C3CCOCC3)C2)c1` (centres undefined), for which the “Percent Effect” value amounted to -9.956%.

Consider `COc1cc(C(=O)NS(=O)(=O)c2ccc(C#N)cc2)ccc1C`, for which the “Percent Effect” value was -19.49%.

Consider `O=C(c1csc(-c2cnccn2)n1)N1CCCC1Cn1cccn1` (centres undefined), for which the “Percent Effect” value was found to be -12.16%.

In the case of `O=C(NC(CO)CO)c1coc(COc2cccc(F)c2)n1`, the “Percent Effect” value is recorded as -12.31%.

As for `O=C(O)C(F)(F)F.O=C(O)C(F)(F)F.c1ccc(OC[C@]23COC[C@H]2CN(c2ncccn2)C3)nc1`, the “Percent Effect” value turned out to be 24.67%.

As to `O=C(Nc1cccc(CN2CCC(CO)CC2)c1)c1cc(Cl)c[nH]1`, the “Percent Effect” value is reported as -16.48%.

On to `CN(CC(=O)Nc1cccc(F)c1)Cc1nc(N)nc(N(C)C)n1`, for which the “Percent Effect” value is listed as 30.17%.

Regarding `COc1ccc(OCc2cc(C(=O)N3CCC(O)CC3)n[nH]2)c(Cl)c1`, the “Percent Effect” value is on record as 6.579%.

In the case of `COc1cccc(-c2nc(C)c(C(=O)N[C@@H](CCSC)C(=O)O)s2)c1`, the “Percent Effect” value was 4.928%.

As to `Br.O=C(CN(C1=NCCCC1)c1ccccc1)c1ccccc1`, the “Percent Effect” value was determined as -16.62%.

For the compound `Cc1nc(C2CCCN2CC(=O)Nc2cc(C(C)(C)C)nn2C)no1` (centres undefined), the “Percent Effect” value was found to be -17.86%.

`Cc1cccc(COc2ccc(C(C)NC(=O)CNC(N)=O)cc2)c1` (centres undefined): the “Percent Effect” value is recorded as 14.07%.

Consider `Cc1noc([C@H]2C[C@H]3OCC[C@H]3N(Cc3ccc(F)cc3)C2)n1.O=C(O)C(F)(F)F`, for which the “Percent Effect” value was 52.79%.

On to `CC(=O)NCCNC(=O)CCn1c(C)cc2ccccc21`, for which the “Percent Effect” value is given as 15.36%.

With `CC(=O)Nc1nc(C(=O)N2CCCC(c3cc(C)[nH]n3)C2)cs1` (centres undefined), the “Percent Effect” value is on record as -1.903%.

As for `CNC(=O)CNC(=O)c1ccc(-c2scnc2C)nc1`, the “Percent Effect” value amounted to 51.37%.

On to `N#Cc1ccc(C(=O)O)nc1/C=C/c1cccc(Br)c1`, for which the “Percent Effect” value was 10.67%.

On to `CC(C)n1nccc1C(=O)N1CCC(c2nnsc2S(C)(=O)=O)CC1`, for which the “Percent Effect” value was found to be 12.35%.

For `CC(C)c1nc(CNc2ccc(N3CCC(CO)CC3)cn2)cs1`, the “Percent Effect” value is listed as 20.33%.

In the case of `Cc1c(-c2cc(C(F)(F)F)nc(N3CCC(N)CC3)n2)cnn1C`, the “Percent Effect” value is listed as 2.397%.

In the case of `CNc1nc2c(s1)C(c1ccccc1F)CC(=O)N2` (centres undefined), the “Percent Effect” value turned out to be -4.667%.

With `CC(=O)N1CCCC1c1nc(CN(C)C(=O)C(C)C)cc(N(C)C)n1` (centres undefined), the “Percent Effect” value is reported as 52.18%.

In the case of `O=C(Nc1ccnn1C1CCCC1)c1ccc(NC2CC2)nc1`, the “Percent Effect” value is given as 16.19%.

Consider `O=C(c1cnco1)N1CCC(Cc2ccc3ncccc3c2)CC1`, for which the “Percent Effect” value is recorded as 9.774%.

Take `O=C(O)C(F)(F)F.O=C(O)C(F)(F)F.c1cncc(-c2ccc3c(c2)CCC32CCN(Cc3ccco3)CC2)c1`: the “Percent Effect” value turned out to be 82.31%.

Regarding `CC(C)CC(=O)N1CC(=O)c2sc(NCCc3ccccc3)nc2C1`, the “Percent Effect” value is recorded as -41.09%.

Consider `Cc1cc(N2CCCC2Cn2nc(C)cc2C)n2ncnc2n1` (centres undefined), for which the “Percent Effect” value is given as -13.82%.

As to `CCC(C)CNc1ccc2oc(COC)nc2c1` (centres undefined), the “Percent Effect” value came to 35.01%.

Regarding `Cc1ccc(S(=O)(=O)NCC(O)c2ccoc2)s1` (centres undefined), the “Percent Effect” value was found to be 10.79%.

As for `Cc1nc(N2CCOCC2)nc2c1CCN(Cc1cccnc1)CC2.O=C(O)C(F)(F)F`, the “Percent Effect” value is recorded as 26.93%.

`Cc1cc2nc(C(C)C)cc(N3CCN(c4ccc(O)cc4)CC3)n2n1`: the “Percent Effect” value turned out to be 103.7%.

In the case of `Fc1cccc(-c2cccc(N3CCC(NC4CCCOC4)CC3)c2)c1` (centres undefined), the “Percent Effect” value is reported as 23.21%.

`CCc1cnc(N2CC[C@H]3[C@@H]2CCC(=O)N3c2cccnc2)nc1.O=C(O)C(F)(F)F.O=C(O)C(F)(F)F`: the “Percent Effect” value was 5.714%.

Consider `N#Cc1cccc(S(=O)(=O)N2CCCCC2C(N)=O)c1` (centres undefined), for which the “Percent Effect” value was found to be 15.32%.

Turning to `Cc1nccc(CC2COCCN(c3cnccn3)C2)n1` (centres undefined), the “Percent Effect” value came out at -7.582%.

For `CCC(C)N(C)C(=O)Nc1ccc(N2CCSCC2)cc1C` (centres undefined), the “Percent Effect” value is given as 109%.

Regarding `CNS(=O)(=O)CC(=O)N1CCCc2cc(Br)ccc21`, the “Percent Effect” value worked out at -18.99%.

For the compound `COc1cc2nc(NCc3scnc3C)nc(N)c2cc1OC`, the “Percent Effect” value is 13.16%.

For the compound `CCCc1cc(CNC2CCN(c3cc(C(C)C)nc(C)n3)CC2)on1`, the “Percent Effect” value was -3.278%.

For the compound `Cc1nc(-n2nc(C3CC3)cc2NC(=O)C(C)C)[nH]c(=O)c1C`, the “Percent Effect” value was determined as 77.31%.

For `CCCS(=O)(=O)NCCn1ccc(-c2cccs2)n1`, the “Percent Effect” value turned out to be -17.91%.

Take `CN(C)C(=O)c1cn2cc(-c3ccccc3Cl)n(CC3CC3)c(=O)c2n1`: the “Percent Effect” value was 8.491%.
